For 14 compounds, growth results are on record in PubChem BioAssay (NCI).

Each structure is given as a SMILES string. Several values for one entry are separate records, joined by “and”; a condition that tells them apart may be missing. Equal values may be shown once. Compounds without any hit were thinned out: in the full panel of roughly 83,000, 20% have a hit.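 Note: values are percent growth. 100 is the growth of untreated cells, values between 100 and 0 indicate rising inhibition; between -100 and 0 indicates cell death.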 Values without a mark were called inactive. Activity calls are given as the source filed them. Rule for the calls: active = growth percent below 10; inactive = the rest.

For the assay, the system named is MDA-MB-468 breast. Nature of the assay: NCI-60 one-dose screen, 48 h (100 = growth as untreated, 0 = no growth, -100 = all killed). The note with it: 10 µM unless noted.
For `COc1ccc(-c2c3c(N)c4c(nc3nc3c2c(C)nn3-c2ccccc2)CCCC4)cc1`, the growth was 70.3%.

Turning to `COc1ccc2c(c1)C(=O)c1c-2c(OCCN2CCCCC2)nc2ccc(OC)cc12`, the growth is -10.6% (active).

Consider `Cc1ccc(C2=NN(c3ccc(S(=O)(=O)NC(=O)NCc4ccccc4)cc3)C(c3ccc(N(C)C)cc3)C2)c(C)c1` (centres undefined), for which the growth was 49.4%. With `COc1cc(-c2cc3ncccc3c3nc(OCCN(C)C)c4cccnc4c23)cc(OC)c1OC` the figure was -6.09% (active). For `C1=C2CCCC3=Cc4ccccc4OC23Oc2ccccc21` the value was 25.5%. With `COc1cc2cc3c(=O)n4c(cc5cc(OC)ncc54)c(=O)n3c2cn1` the figure was 102%; with `C=C(C=O)[C@@H]1CC[C@]2(C)[C@H](C(=O)C=C3[C@H]4C[C@](C)(C(=O)OC)CC[C@]4(C)CC[C@]32C)[C@@]1(C)CCC#N`, 80.2%; with `Cc1cc(C)c2c(-c3nnc(N)s3)cc(=O)oc2c1`, 104%. For `COc1cc(NS(C)(=O)=O)ccc1Nc1c2ccccc2nc2ccccc12`, the growth was -3.7% (active) and -17.8% (active). With `C=C1C(=O)C2CCN1CC2` the figure was 101%.

In the case of `Clc1ccc2c(NCCNc3nc(-c4ccccc4)cc(-c4ccccc4)n3)ccnc2c1`, the growth was -53.8% (active). With `CC(=O)c1ccccc1O` the figure was 101% and 103% and 108%. With `O=c1n(CC2CO2)c(=O)n(CC2CO2)c(=O)n1CC1CO1` (centres undefined) the figure was 56.7%; with `CC(C)(CC(=O)O)CC(=O)O`, 96.4%.
